Data published in the supplement of paper PMC8728848.
Only a selection was taken, and the strongest signals are over-represented in it overall.

Assays:
Assay in all cases: glycan array binding signal (z-score within array); higher = stronger binding
Conditions in all cases: glycan notation: IUPAC condensed, linker removed
Fuc(a1-2)Gal(b1-3)GalNAc = biological target: Fuc(a1-2)Gal(b1-3)GalNAc
How it was run: (§1)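 Glycan array binding is given as a within-array Z-score, which can be read as non-binding when negative. The arrays, 3228 of them, came from the Consortium for Functional Glycomics database and were retained only where the protein sequence was available. Z-scores were averaged across arrays of the same protein sequence at different concentrations or buffers and across linkers.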

[1] = biological target: Fuc(a1-2)Gal(b1-3)GlcNAc(b1-3)[Fuc(a1-2)Gal(b1-3)GlcNAc(b1-6)]GalNAc
How it was run: as §1

[2] = biological target: Fuc(a1-2)Gal(b1-3)[Fuc(a1-4)]GlcNAc(b1-2)Man(a1-3)[Fuc(a1-2)Gal(b1-3)[Fuc(a1-4)]GlcNAc(b1-2)Man(a1-3)]Man(b1-4)GlcNAc(b1-4)GlcNAc
How it was run: as §1

Fuc(a1-2)Gal(b1-4)Glc = biological target: Fuc(a1-2)Gal(b1-4)Glc
How it was run: as §1

[3] = biological target: Fuc(a1-2)Gal(b1-4)GlcNAc(b1-2)Man(a1-3)[Fuc(a1-2)Gal(b1-4)GlcNAc(b1-2)Man(a1-6)]Man(b1-4)GlcNAc(b1-4)GlcNAc
How it was run: as §1

[4] = biological target: Fuc(a1-2)Gal(b1-4)GlcNAc(b1-2)[Fuc(a1-2)Gal(b1-4)GlcNAc(b1-4)]Man(a1-3)[Fuc(a1-2)Gal(b1-4)GlcNAc(b1-2)Man(a1-6)]Man(b1-4)GlcNAc(b1-4)GlcNAc
How it was run: as §1

[5] = biological target: Fuc(a1-2)Gal(b1-4)GlcNAc(b1-3)[Fuc(a1-3)[Gal(b1-4)]GlcNAc(b1-6)]Gal(b1-4)Glc
How it was run: as §1

[6] = biological target: Fuc(a1-2)Gal(b1-4)[Fuc(a1-3)]GlcNAc(b1-2)[Fuc(a1-2)Gal(b1-4)[Fuc(a1-3)]GlcNAc(b1-4)]Man(a1-3)[Fuc(a1-2)Gal(b1-4)[Fuc(a1-3)]GlcNAc(b1-2)Man(a1-6)]Man(b1-4)GlcNAc(b1-4)GlcNAc
How it was run: as §1

Fuc(a1-2)Gal6S(b1-4)Glc = biological target: Fuc(a1-2)Gal6S(b1-4)Glc
How it was run: as §1

[7] = biological target: Fuc(a1-2)[Gal(a1-3)]Gal(b1-3)GlcNAc(b1-2)Man(a1-3)[Fuc(a1-2)[Gal(a1-3)]Gal(b1-3)GlcNAc(b1-2)Man(a1-6)]Man(b1-4)GlcNAc(b1-4)GlcNAc
How it was run: as §1

[8] = biological target: Gal(a1-3)[Gal(a1-4)]Gal(b1-4)GlcNAc
How it was run: as §1

[9] = biological target: Gal(a1-4)Gal(b1-4)GlcNAc(b1-3)Gal(b1-4)Glc
How it was run: as §1

[10] = biological target: Gal(b1-3)GlcNAc(b1-2)Man(a1-3)[Gal(b1-3)GlcNAc(b1-2)Man(a1-6)]Man(b1-4)GlcNAc(b1-4)GlcNAc
How it was run: as §1

[11] = biological target: Gal(b1-3)GlcNAc(b1-2)Man(a1-3)[Gal(b1-3)GlcNAc(b1-2)Man(a1-6)]Man(b1-4)GlcNAc(b1-4)[Fuc(a1-6)]GlcNAc
How it was run: as §1

[12] = biological target: Gal(b1-3)GlcNAc(b1-2)[Gal(b1-3)GlcNAc(b1-6)]Man(a1-6)[Gal(b1-3)GlcNAc(b1-2)Man(a1-3)]Man(b1-4)GlcNAc(b1-4)GlcNAc
How it was run: as §1

[13] = biological target: Gal(b1-3)GlcNAc(b1-3)Gal(b1-4)[Fuc(a1-3)]GlcNAc
How it was run: as §1

[14] = biological target: Gal(b1-4)GlcNAc(b1-2)Man(a1-3)[GlcNAc(b1-4)][Gal(b1-4)GlcNAc(b1-2)Man(a1-6)]Man(b1-4)GlcNAc(b1-4)GlcNAc
How it was run: as §1

[15] = biological target: Gal(b1-4)GlcNAc(b1-2)Man(a1-6)Man(b1-4)GlcNAc(b1-4)GlcNAc
How it was run: as §1

[16] = biological target: Gal(b1-4)GlcNAc(b1-3)Gal(b1-4)GlcNAc(b1-3)Gal(b1-4)GlcNAc(b1-3)Gal(b1-4)GlcNAc(b1-2)Man(a1-3)[Gal(b1-4)GlcNAc(b1-3)Gal(b1-4)GlcNAc(b1-3)Gal(b1-4)GlcNAc(b1-3)Gal(b1-4)GlcNAc(b1-2)Man(a1-6)]Man(b1-4)GlcNAc(b1-4)[Fuc(a1-6)]GlcNAc
How it was run: as §1

[17] = biological target: Gal(b1-4)GlcNAc(b1-3)Gal(b1-4)GlcNAc(b1-6)[Gal(b1-3)]GalNAc
How it was run: as §1

Gal(b1-6)Gal = biological target: Gal(b1-6)Gal
How it was run: as §1

Gal3S6S(b1-4)GlcNAc = biological target: Gal3S6S(b1-4)GlcNAc
How it was run: as §1

Gal3S6S(b1-4)GlcNAc6S = biological target: Gal3S6S(b1-4)GlcNAc6S
How it was run: as §1

Gal6S(b1-3)GlcNAc = biological target: Gal6S(b1-3)GlcNAc
How it was run: as §1

Gal6S(b1-3)GlcNAc6S = biological target: Gal6S(b1-3)GlcNAc6S
How it was run: as §1

Gal6S(b1-4)Glc = biological target: Gal6S(b1-4)Glc
How it was run: as §1

Gal6S(b1-4)Glc6S = biological target: Gal6S(b1-4)Glc6S
How it was run: as §1

Gal6S(b1-4)GlcNAc = biological target: Gal6S(b1-4)GlcNAc
How it was run: as §1

Gal6S(b1-4)GlcNAc6S = biological target: Gal6S(b1-4)GlcNAc6S
How it was run: as §1

[18] = biological target: GalNAc(a1-3)GalNAc(b1-3)Gal(a1-4)Gal(b1-4)GlcNAc
How it was run: as §1

GalNAc(b1-4)Gal(b1-4)Glc = biological target: GalNAc(b1-4)Gal(b1-4)Glc
How it was run: as §1

GalNAc6S(b1-4)GlcNAc = biological target: GalNAc6S(b1-4)GlcNAc
How it was run: as §1

Glc(b1-4)Glc = biological target: Glc(b1-4)Glc
How it was run: as §1

[19] = biological target: GlcA3S(b1-3)Gal(b1-4)GlcNAc(b1-2)Man
How it was run: as §1

[20] = biological target: GlcA3S(b1-3)Gal(b1-4)GlcNAc(b1-3)Gal(b1-4)Glc
How it was run: as §1

[21] = biological target: GlcNAc(a1-3)Gal(b1-4)GlcNAc
How it was run: as §1

[22] = biological target: GlcNAc(a1-6)Gal(b1-4)GlcNAc
How it was run: as §1

[23] = biological target: GlcNAc(b1-3)Gal(b1-4)GlcNAc(b1-3)Gal(b1-4)GlcNAc(b1-2)Man(a1-3)[GlcNAc(b1-3)Gal(b1-4)GlcNAc(b1-3)Gal(b1-4)GlcNAc(b1-2)Man(a1-6)]Man(b1-4)GlcNAc(b1-4)[Fuc(a1-6)]GlcNAc
How it was run: as §1

[24] = biological target: GlcNAc(b1-4)Gal(b1-4)GlcNAc
How it was run: as §1

[25] = biological target: Neu5Ac(a2-3)Gal(b1-4)GlcNAc(b1-2)Man(a1-3)[Neu5Ac(a2-3)Gal(b1-4)GlcNAc(b1-2)Man(a1-6)]Man(b1-4)GlcNAc(b1-4)[Fuc(a1-6)]GlcNAc
How it was run: as §1

[26] = biological target: Neu5Ac(a2-3)Gal(b1-4)GlcNAc(b1-3)Gal(b1-4)GlcNAc(b1-3)Gal(b1-4)GlcNAc
How it was run: as §1

[27] = biological target: Neu5Ac(a2-3)Gal(b1-4)GlcNAc(b1-3)Gal(b1-4)GlcNAc(b1-3)Gal(b1-4)GlcNAc(b1-2)Man(a1-3)[Neu5Ac(a2-3)Gal(b1-4)GlcNAc(b1-3)Gal(b1-4)GlcNAc(b1-3)Gal(b1-4)GlcNAc(b1-2)Man(a1-6)]GalNAc
How it was run: as §1

[28] = biological target: Neu5Ac(a2-3)Gal(b1-4)GlcNAc(b1-3)Gal(b1-4)GlcNAc(b1-3)[Neu5Ac(a2-3)Gal(b1-4)GlcNAc(b1-3)Gal(b1-4)GlcNAc(b1-6)]GalNAc
How it was run: as §1

[29] = biological target: Neu5Ac(a2-3)Gal(b1-4)[Fuc(a1-3)]GlcNAc(b1-3)Gal(b1-4)GlcNAc
How it was run: as §1

[30] = biological target: Neu5Ac(a2-3)Gal6S(b1-4)GlcNAc
How it was run: as §1

[31] = biological target: Neu5Ac(a2-6)Gal(b1-4)GlcNAc(b1-2)Man(a1-3)Man(b1-4)GlcNAc(b1-4)GlcNAc
How it was run: as §1

[32] = biological target: Neu5Ac(a2-6)Gal(b1-4)GlcNAc(b1-2)Man(a1-6)[Gal(b1-4)GlcNAc(b1-2)Man(a1-3)]Man(b1-4)GlcNAc(b1-4)GlcNAc
How it was run: as §1

[33] = biological target: Neu5Ac(a2-6)Gal(b1-4)GlcNAc(b1-6)[Gal(b1-3)]GalNAc
How it was run: as §1

[34] = biological target: Neu5Ac(a2-6)GlcNAc(b1-4)GlcNAc
How it was run: as §1

[35] = biological target: Neu5Gc(a2-8)Neu5Gc(a2-6)Gal(b1-4)GlcNAc
How it was run: as §1

B1: GS13846A-bth-444-19-444 (Bacteroides thetaiotaomicron) (protein)
chain: SCENEFDVSDKADSLISVTVNTLNNQAAYNVGETAQAELWIQRGGLKDASGKVQFVVDPLLLDSLNQEDKTNYELLPENCYEMTNTEFTVDKNELCGYITYHPEKILALSAYNETKYVLPLRLISNDLAINPARNTSFLAFTILEPIVHISNAGVYNINPDLTSTMDIQIGVPFTNKWDILCNLTEDLSLIDEYNQINKVNFTLLPENAYTAPESVTLQEGVSQITASYQLKNNLVPGNYILPIKIGSITASQGGVPNNSLVIDEESNVLFCIVKEGNKINKSGWEVIECSSEHAGNEATYMIDDNESTYWHCKFKNEAGSSVPPFHFIIDMKKEITIAQIDLLNRGDGAANNIKWVEFYASNNNSEWDKIGAGDFNDEGTRATFRYYVKSTKARYLKLIIPEGYGNNCPPAAIRELTVYGLEGNN
- glycan array binding signal (z-score) (Fuc(a1-2)Gal(b1-3)GalNAc): -0.247
- glycan array binding signal (z-score) [1]: -0.101
- glycan array binding signal (z-score) [2]: -0.423
- glycan array binding signal (z-score) (Fuc(a1-2)Gal(b1-4)Glc): -0.176
- glycan array binding signal (z-score) [3]: 0.384
- glycan array binding signal (z-score) [4]: -0.079
- glycan array binding signal (z-score) [5]: 0.069
- glycan array binding signal (z-score) [6]: -0.407
- glycan array binding signal (z-score) (Fuc(a1-2)Gal6S(b1-4)Glc): -0.234
- glycan array binding signal (z-score) [7]: -0.305
- glycan array binding signal (z-score) [8]: 2.7
- glycan array binding signal (z-score) [9]: -0.018
- glycan array binding signal (z-score) [10]: 0.242
- glycan array binding signal (z-score) [11]: 3.4
- glycan array binding signal (z-score) [12]: -0.163
- glycan array binding signal (z-score) [13]: 0.028
- glycan array binding signal (z-score) [14]: -0.238
- glycan array binding signal (z-score) [15]: -0.133
- glycan array binding signal (z-score) [16]: 0.486
- glycan array binding signal (z-score) [17]: -0.308
- glycan array binding signal (z-score) (Gal(b1-6)Gal): -0.188
- glycan array binding signal (z-score) (Gal3S6S(b1-4)GlcNAc): 6.47
- glycan array binding signal (z-score) (Gal3S6S(b1-4)GlcNAc6S): 6.71
- glycan array binding signal (z-score) (Gal6S(b1-3)GlcNAc): 7.3
- glycan array binding signal (z-score) (Gal6S(b1-3)GlcNAc6S): 6.28
- glycan array binding signal (z-score) (Gal6S(b1-4)Glc): 3.68
- glycan array binding signal (z-score) (Gal6S(b1-4)Glc6S): 12.7
- glycan array binding signal (z-score) (Gal6S(b1-4)GlcNAc): 4.8
- glycan array binding signal (z-score) (Gal6S(b1-4)GlcNAc6S): 8.87
- glycan array binding signal (z-score) [18]: -0.175
- glycan array binding signal (z-score) (GalNAc(b1-4)Gal(b1-4)Glc): 0
- glycan array binding signal (z-score) (GalNAc6S(b1-4)GlcNAc): 5.49
- glycan array binding signal (z-score) (Glc(b1-4)Glc): -0.32
- glycan array binding signal (z-score) [19]: -0.266
- glycan array binding signal (z-score) [20]: -0.082
- glycan array binding signal (z-score) [21]: -0.214
- glycan array binding signal (z-score) [22]: -0.052
- glycan array binding signal (z-score) [23]: 0.103
- glycan array binding signal (z-score) [24]: -0.193
- glycan array binding signal (z-score) [25]: -0.407
- glycan array binding signal (z-score) [26]: 0.067
- glycan array binding signal (z-score) [27]: -0.089
- glycan array binding signal (z-score) [28]: -0.336
- glycan array binding signal (z-score) [29]: -0.205
- glycan array binding signal (z-score) [30]: -0.129
- glycan array binding signal (z-score) [31]: -0.287
- glycan array binding signal (z-score) [32]: -0.298
- glycan array binding signal (z-score) [33]: 1.86
- glycan array binding signal (z-score) [34]: 0.027
- glycan array binding signal (z-score) [35]: -0.262
